Compound activity from PubChem.
proKLK7 act: activates the human kallikrein-7 zymogen; P49862; purified proKLK7, EDANS-DABCYL substrate fluorescence; 100% is mature enzyme control, 0% vehicle; activation, % at 7 µM; 370,000 tested, 0.9% active;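 active = activation above the mean of all tested compounds plus 3 SD, computed per campaign excluding outliers beyond control limits, cut at about 13% in these data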
Target sequence (P49862 whole entry, looked up): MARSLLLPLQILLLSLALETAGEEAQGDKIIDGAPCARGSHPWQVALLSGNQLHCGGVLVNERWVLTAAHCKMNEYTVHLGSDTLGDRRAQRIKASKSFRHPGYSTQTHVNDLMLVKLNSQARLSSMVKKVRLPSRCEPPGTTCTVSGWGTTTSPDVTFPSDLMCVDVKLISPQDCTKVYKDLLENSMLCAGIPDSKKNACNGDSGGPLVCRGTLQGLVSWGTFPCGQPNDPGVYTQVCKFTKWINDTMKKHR
ADAM10 inh: inhibits human ADAM10. O14672. recombinant ADAM10, EDANS/DABCYL FRET peptide cleavage, 3 h. inhibition, % at 7 µM. 370,000 tested, 0.62% active;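 active = inhibition above a per-campaign cutoff equal to the mean of compounds falling between control-based bounds plus 3 SD, cut at about 20% in these data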
ADAM17 inh: ADAM17 inhibition, QFRET primary screen. recombinant ADAM17, EDANS/DABCYL FRET peptide cleavage. inhibition, % at 6.95 µM. 370,000 tested, 0.83% active. P78536;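 active = inhibition above the mean of compounds lying between control limits plus 3 SD, set per campaign, cut at about 8.5% in these data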
PLC-gamma1 inh: blocks human PLC-gamma1 enzyme activity; 370,000 tested, 0.84% active; P19174; purified PLC-gamma1, fluorogenic substrate, fluorescence; inhibition, % at 12.2 µM; in the data active = inhibition above about 9.5%
PLCb3 inh: inhibitors of human phospholipase C beta3 | Q01970 | Purified PLC-beta3, fluorogenic substrate, fluorescence | inhibition, % at 12.2 µM | 370,000 tested, 0.18% active | AID 720704; in the data active = inhibition above about 11%
KLK7 act conf: confirmation of human kallikrein-7 zymogen activators | shares compounds with proKLK7 act | purified proKLK7, EDANS-DABCYL substrate fluorescence; scaled: vehicle 0, mature enzyme 100 | activation, % at 7 µM | 3,200 tested, 68% active | AID 686949;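 active = activation, as change over the incubation, above the mean of all tested compounds plus 3 SD, cut at about 13% in these data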
EDANS interfere: fluorescence interference counter-screen for KLK7 activators. AID 686952. activation, % at 7 µM. 3,200 tested, 80% active. EDANS-DABCYL substrate fluorescence interference, no enzyme, 4 h; solvent 0%, active enzyme control 100%. shares compounds with proKLK7 act;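 active = activation above the all-compound mean plus 3 SD, ignoring values outside control-based bounds, cut at about 4.8% in these data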;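 note: value is the 4 h activation minus the activation read at time zero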
K7 EDANS ctr: counter-screen for kallikrein-7 activators: EDANS-DABCYL interference, dose response. shares compounds with proKLK7 act. EDANS-DABCYL peptide fluorescence interference, no enzyme. EC50, µM. 250 tested, 20% active;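 active = compounds that raise the fluorescence signal in this interference counterscreen, with EC50 at or below 10 µM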;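 note: intact quenched peptide substrate alone read at 355 nm excitation and 520 nm emission; signal is fluorescence gain from T0 to T4 after four hours at room temperature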
Each line names hits and unclear results; the compound was inactive in the other large screens (follow-up assays come after a bar, where shown). In the library only some 2.9% were active in any assay of this set; here they are far more common.

COc1ccc(Oc2c(Cl)cnn(-c3cc(C)cc(C)c3)c2=O)cc1	none (no result: proKLK7 act)
CC[C@@H]1C(c2ccc(F)cc2)=NN(c2ccccc2)[C@H]1C(=O)N1CCOC1=O	proKLK7 act 81.0 | KLK7 act conf 64.4 | EDANS interfere 53.7 | K7 EDANS ctr 7.35
CC(C)Cn1c(N)c(C(=O)CSc2nc3ccccc3n2C)c(=O)n(C)c1=O	none
C[C@@H]1CN([C@@H](C)CO)C(=O)CCCn2nncc2CO[C@H]1CN(C)S(=O)(=O)c1ccc(C#N)cc1	none
Cc1ccc(S(=O)(=O)NCC(=O)N2CCN(c3ccccn3)CC2)cc1C	none
COC(=O)c1ccc(CSc2nnc(CS(=O)Cc3ccc(Br)cc3)n2-c2ccccc2)cc1 (stereo not drawn)	none
CCOc1cc(S(=O)(=O)NC2CC(C)(C)NC(C)(C)C2)ccc1Cl	none
c1cncc(Oc2ccc(NCCc3c[nH]c4ccccc34)cc2)c1	none
CCC1CN(C)C2Cc3c([nH]c4ccccc34)C(=O)CC1C2C(=O)OC (stereo not drawn)	proKLK7 act 13 | KLK7 act conf inactive | EDANS interfere 8.1
CCOc1ccc2nc(N3CCOCC3)nc(C)c2c1	proKLK7 act 21 | KLK7 act conf inactive | EDANS interfere inactive
CN1CCN(Cc2c(O)ccc3cc(-c4ccccn4)c(=O)oc23)CC1	proKLK7 act 67 | KLK7 act conf 77 | EDANS interfere 69
COc1ccccc1Oc1coc2c(CN3CCN(C)CC3)c(O)ccc2c1=O	proKLK7 act 74 | KLK7 act conf 74 | EDANS interfere 78
CC(=O)Nc1ccc(NC(=O)c2cc(=O)c3ccc(C)cc3o2)cc1	proKLK7 act 15 | KLK7 act conf inactive | EDANS interfere inactive
N#Cc1c(-c2ccccc2)cc(-c2ccccc2)[nH]c1=O	none
COc1ccc2[nH]c(=O)cc(C(=O)O)c2c1	proKLK7 act 20 | KLK7 act conf 39 | EDANS interfere 45
CCCCNC(=O)NS(=O)(=O)c1ccc(NC(=O)CSc2ncnc3scc(-c4ccc(C)cc4)c23)cc1	none
CCC1(CC)Cc2ccccc2-c2nc(NCCO)[nH]c(=O)c21	proKLK7 act 25 | KLK7 act conf inactive | EDANS interfere inactive
C=CCOC(=O)COc1ccc2c(C)c(CC)c(=O)oc2c1	proKLK7 act 27 | KLK7 act conf inactive | EDANS interfere 13
O=C(NC1CCC(O)CC1)c1cc(-c2ccco2)nc2ccccc12 (stereo not drawn)	proKLK7 act 28 | KLK7 act conf 13 | EDANS interfere 11 | K7 EDANS ctr inactive
COc1ccccc1Oc1c(C)oc2c(CN(C)C)c(O)ccc2c1=O	proKLK7 act 50.9 | KLK7 act conf 65.7 | EDANS interfere 71.0
COC(=O)C1=CN(C2CC2)C=C(C(=O)OC)C1c1ccccc1OC	proKLK7 act 37 | KLK7 act conf 78 | EDANS interfere 78
C#CCOCCOCCOCCNc1nc(N2CCOCC2)nc(N2CCN(C(=O)CCCCCCCCCCNC(=O)[C@H]([C@@H](C)CC)n3cc(CCCCN=C(N)N)nn3)CC2)n1	none
CC1CCCC(NC(=O)CSc2nnc(-c3cccnc3)n2N)C1C (stereo not drawn)	none
COc1ccc(-c2sc3ccccc3c2/C=C/c2ccncc2)cc1	none
O=C(CCc1ccccc1)N[C@H]1[C@H](O)CCC[C@]12C(=O)N(Cc1ccccc1)c1ccccc12	none
COc1ccc2c(c1)CCC1(C)CC(=O)C(Br)=C21 (stereo not drawn)	proKLK7 act 124 | KLK7 act conf 71 | EDANS interfere 76
NC(=O)c1ncn([C@@H]2O[C@H](C(=O)N[C@H](Cc3c[nH]c4ccccc34)C(=O)N3CCN(C(=O)N4CCCCC4)CC3)[C@@H](O)[C@H]2O)n1	none
Cc1ccc2nc(-c3ccc(SCC(=O)O)nc3)[nH]c2c1	proKLK7 act 16.2 | KLK7 act conf 22.7 | EDANS interfere 27.0
